# This is a sample that favours compounds with a hit; in the whole collection about 1.7% have one here.
# GLP-1R agonist: GLP-1 receptor (human) agonism | Potency, µM (top dose mostly 45.6 µM), for the others: top-dose activation, hits mostly activators | 380,000 tested, 0.007% active | AID 624172 | P43220 | HEK293 GLP-1R CRE-luciferase, luminescence, 4-6 h; cells express a hypersensitive GLP-1R form; also: % of control where 0% means no effect
# Target sequence (P43220 whole entry, looked up): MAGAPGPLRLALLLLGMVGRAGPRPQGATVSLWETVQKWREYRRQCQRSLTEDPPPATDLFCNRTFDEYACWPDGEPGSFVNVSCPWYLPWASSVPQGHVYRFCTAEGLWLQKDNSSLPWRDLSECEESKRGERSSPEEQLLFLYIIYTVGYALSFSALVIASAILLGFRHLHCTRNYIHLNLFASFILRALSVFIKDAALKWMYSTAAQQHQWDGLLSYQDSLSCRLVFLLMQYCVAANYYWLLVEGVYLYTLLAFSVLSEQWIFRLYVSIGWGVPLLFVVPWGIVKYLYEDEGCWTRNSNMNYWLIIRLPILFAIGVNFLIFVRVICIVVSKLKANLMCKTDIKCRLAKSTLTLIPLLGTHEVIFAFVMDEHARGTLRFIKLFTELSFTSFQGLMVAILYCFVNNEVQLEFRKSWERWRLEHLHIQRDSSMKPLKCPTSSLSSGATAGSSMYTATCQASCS
# GLP1R inv ag: GLP-1 receptor (human) inverse agonism; P43220; HEK293 GLP-1R CRE-luciferase, luminescence, 24 h; GLP-1R form is constitutively active; Potency, µM (doses to about 38.3 µM), for the others: at the highest dose activity change, negative = inhibition, actives largely listed as inhibitors; 410,000 tested, 1.6% active; also: % is scaled to controls: 0 for no effect and ±100 for the full control effect; nearly all actives have a fitted effect of over 55% in size
#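 Using stably transfected HEK293 (constitutively active GLP-1R, cAMP-luciferase reporter), compounds were incubated 24 hr and luciferase measured by luminescence.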
# HEK293 tox: cytotoxicity counter-screen for GLP-1 receptor inverse agonists | 410,000 tested, 0.13% active | HEK293 cAMP-luciferase reporter cells, luminescence, 24 h | Potency, µM (titrated, usually from 38.3 µM), for the others: at the top dose activity change, negative = inhibition, usual class: inhibitors;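 also: loss of luciferase light is scored as toxicity; % is scaled to controls: 0 for no effect and ±100 for the full control effect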
#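 Step one: seed cells (200 cells/uL, DMEM with 10% Nu serum, 1% pen-strep). Step two: 12-hour incubation at 37 deg C. Step three: pin 23 nL compound, incubate 24 hr. Step four: add luciferase reagent, read luminescence 12 min later.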
# PTHR1 agonist: agonists of human PTHR1 parathyroid hormone receptor. Q03431. Potency, µM (titrated, usually from 115 µM), inactives show at the top dose activation, hits mostly activators. AID 743266. 410,000 tested, 0.075% active. HEK293 GP2 PTHR1 cells, GloSensor cAMP luminescence, 1 h; also: nearly all actives have a fitted effect of over 55% in size
#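 HEK-293-derived GP2 cells expressing PTHR1 and a GloSensor cAMP reporter, 3,000/well, plated overnight, given luciferin plus IBMX (each 0.5 mM as added) for 1 h at 37 °C, then compound for 1 h at 37 °C. Luminescence was read after 15 min at room temperature.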
# Starred values were filed as active, the others as inactive; i = inactive; ? = inconclusive; · = no result shown; [ ] = another dose, or the depositor's remark. Calls follow the shape of the dose curve; as a rule, active = well fitted curve in the direction sought with a large enough effect; inconclusive = small, poorly fitted or top-dose-only effect, or another doubt; inactive = no such curve, though single readings can be large; an effect the other way counts as inactive or inconclusive. Potency is read from the fitted curve at half-maximal effect.
SMILES,GLP-1R agonist,GLP1R inv ag,HEK293 tox,PTHR1 agonist
Cc1ccc(C)c(N2CCN(CCCNC(=O)Cn3cccc3C(=O)c3ccccc3C)CC2)c1,2%,?,10µM*,-42%
COc1ccc(N(Cc2cccs2)C(=O)Nc2cccc(Cl)c2)cc1,·,10µM*,-1%,-69%
Cc1ccc(-n2nc3c(N4CCCC(C(=O)NCCc5ccccc5)C4)nnc(C)c3c2C)cc1 (stereo unspecified),·,12%,-6%,i
O=C(CCN1C(=O)/C(=C/c2ccccc2)SC1=S)NCCc1ccc(O)cc1,-5%,5µM*,?,-23%
CCN1CCN(c2ncc3c(n2)CCN(Cc2ccc(Br)s2)C3)CC1,·,3.2µM*,-18%,14%
CCOC(=O)N1CCN(C(=O)c2ccccc2CCc2ccccc2)CC1,13%,8.9µM*,-7%,-64%[57.5 µM]
COc1ccc(NS(=O)(=O)c2ccc3[nH]c4c(c3c2)CCCCCC4)cc1,·,?,-4%,-17%
Cc1cc(Cl)ccc1C1=CC(=O)C[C@H](c2ccc(F)cc2)C1,-2%,11µM*,-3%,i
CC1=C(C)C(=O)C(C(CCCCCC(=O)O)c2ccccc2)=C(C)C1=O (stereo unspecified),4%,·,·,·
O=C(NCc1ccco1)c1cc(S(=O)(=O)N2CCCC2)ccc1Cl,-4%,-29%,-4%,i
CC(C)NC(=O)Cn1nc(N2CCN(c3ccccc3)CC2)ccc1=O,·,-2%,9%,-33%
COc1ccc(C(=O)Nn2c(SCc3cccc([N+](=O)[O-])c3)nc3ccccc3c2=O)cc1,-17%,5.6µM*,5%,-20%
Cc1cccc(NC(=O)c2oc3ccccc3c2NC(=O)c2cc(=O)c3ccc(C)cc3o2)c1,·,12%,18%,-33%
FC(F)(F)c1ccc(CN2C[C@@H]3C(c4ccc(C(F)(F)F)cc4)C4(c5cccnc5)CC3(C4)[C@H]2c2ccccc2)cc1 (stereo partly specified),-3%,-12%,3%,-16%
COc1ccc(-c2nc3sc(CCNC(=O)Cc4ccc(F)cc4)c(C)n3n2)cc1,·,10%,0%,-84%
CN(CC(O)COc1ccccc1F)C1CCCCC1 (stereo unspecified),14%,16%,16%,-13%
O=C1CN(C(=O)/C=C/c2ccc(Cl)cc2Cl)CCN1,1%,40%,7%,i
Clc1ccc(CSC2=NCCCN2)cc1Cl,-3%,8.9µM*,-25%,-3%[57.5 µM]
CCOC(=O)CC(NS(=O)(=O)c1ccc2[nH]c3c(c2c1)CCCC3)c1ccccc1Cl (stereo unspecified),·,?,-4%,-45%
CCCCCCCc1nc2sc3c(c2c(=O)n1N)CC(C)(C)OC3,6%,12%,-7%,-18%
Cn1c(=O)c2c(nc(NCCc3ccccc3)n2Cc2cccc(Br)c2)n(C)c1=O,-2%,-19%,-7%,-33%
COc1ccc(N2CCN(CC(=O)Nc3ccc(C)cc3)CC2)cc1,9%,?,0%,i
Cc1[nH]c2ccccc2c1C1=NNC(=Nc2ccc(F)cc2)SC1,-2%,11µM*,?,-13%
CC(=O)c1ccc(NC(=O)c2sc(-n3nc(C)c(Cc4ccccc4)c3C)nc2C)cc1,·,8%,-4%,i
Cc1c(C(=O)NCCSCc2c(F)cccc2Cl)cnn1-c1ccc(Cl)cc1,17%,10µM*,0%,-29%
SMILES,GLP-1R agonist,GLP1R inv ag,HEK293 tox,PTHR1 agonist
C[C@]12CC[C@@H]3c4ccc(OC(=O)c5ccccc5)cc4CC[C@H]3[C@@H]1CC[C@@H]2O,?,3%,6%,i
CN(C1=C(N2CCOCC2)C(=O)c2ccccc2C1=O)c1ccccc1,-13%,10µM*,?,-17%
CC(C)(C)OC(=O)N1CCC(c2c(C(=O)N3CCN(Cc4ccccc4)CC3)cnn2-c2cccc(Cl)c2)CC1,·,0%,0%,i
S=C1NC2=C(CCC/C2=C\c2ccccc2)C(c2ccccc2)N1 (stereo unspecified),2%,3%,-23%,i
COc1cc(/C=C2\SC(=S)N(C(Cc3ccccc3)C(=O)O)C2=O)ccc1O (stereo unspecified),-4%,-4%,10µM*,-10%
Cc1cccc(N2CCN(S(=O)(=O)c3ccc(-c4cnc(C5CC5)o4)cc3)CC2)c1C,·,11µM*,0%,i
CCOC(=O)C1CCCN(CCC(=O)Nc2ccc(OC)cc2OC)C1 (stereo unspecified),·,-7%,-6%,i
O=C(CN1C(=O)NC2(CCc3ccccc32)C1=O)Nc1cccc(Cl)c1 (stereo unspecified),0%,11µM*,-2%,i
COc1ccc(C2c3ccc4ccccc4c3Oc3ncn(CCCO)c(=N)c32)cc1 (stereo unspecified),16%,5.6µM*,?,-11%
C=CC(=O)N1C/C(=C/c2ccccc2)C(=O)/C(=C\c2ccccc2)C1,-19%,4.5µM*,?,-47%
COc1ccc(CN(C)CC2CCCN(CCc3ccc(F)cc3)C2)cc1OC (stereo unspecified),4%,11µM*,-20%,-24%
CC(=O)Nc1ccccc1-c1nc2ccccc2n(C(C)C(=O)Nc2cccc(C)c2C)c1=O (stereo unspecified),·,-2%,-2%,9%
COC(=O)c1ccc(-c2ccco2)n1Cc1nc(-c2ccc(OC)c(OC)c2)oc1C,1%,10µM*,-28%,-8%[57.5 µM]
CCCCN(CCCC)S(=O)(=O)c1ccc(NC(=O)c2ccc([N+](=O)[O-])cc2Cl)cc1,-8%,4µM*,-24%,-27%
O=S(=O)(Nc1ccccc1-c1ccccc1)c1ccccc1,12%,6.3µM*,2%,-10%
CCOC(=O)Cn1c(=O)n(C2CCCCC2)c2nc(-c3ccccc3Cl)nc(C(N)=O)c21,2%,-9%,1%,-1%
CC(C)(NS(=O)(=O)OCC(Cl)(Cl)Cl)c1ccccc1,1%,?,8%,-7%
CCN(CC)S(=O)(=O)c1cc([N+](=O)[O-])ccc1NNC(=O)Nc1ccc(Cl)c(Cl)c1,-8%,2.2µM*,?,-35%
CN(CC(=O)Nc1ccc(OC(F)(F)F)cc1)C(=O)Cc1ccc2c(c1)CCC2,2%,5.6µM*,1%,-53%
COc1ccc(S(=O)(=O)N2CCN(c3ccccc3OC)CC2)cc1-c1noc(C)n1,·,3%,-3%,-6%
Cc1ccc(Cl)c(Cn2cnc3c(cnn3C(C)(C)C)c2=O)c1F,23%,·,·,-29%
